{
  "source": "PubChem BioAssay AID504332",
  "about": "(National Center for Advancing Translational Sciences (NCATS), 2011)",
  "note": "In all, about 350,000 compounds went through this assay and about 31,000 (8.9%) were called active. About 15% were inconclusive and are not listed. Calls follow the shape of the dose curve; as a rule, active = well fitted inhibition curve with a large enough effect; inconclusive = small, poorly fitted or top-dose-only effect; inactive = no such curve, though single readings can be large or run the other way. What follows is part of a selection rich in actives, with near analogues and random picks from the rest. % is scaled to controls: 0 for no effect and ±100 for the full control effect; potency is read from the fitted curve at half-maximal effect.",
  "data": [
    {"target": "Histone-lysine N-methyltransferase EHMT2 (Homo sapiens) (UniProt Q96KQ7)", "sequence (Q96KQ7 913-1193 limits assumed)": "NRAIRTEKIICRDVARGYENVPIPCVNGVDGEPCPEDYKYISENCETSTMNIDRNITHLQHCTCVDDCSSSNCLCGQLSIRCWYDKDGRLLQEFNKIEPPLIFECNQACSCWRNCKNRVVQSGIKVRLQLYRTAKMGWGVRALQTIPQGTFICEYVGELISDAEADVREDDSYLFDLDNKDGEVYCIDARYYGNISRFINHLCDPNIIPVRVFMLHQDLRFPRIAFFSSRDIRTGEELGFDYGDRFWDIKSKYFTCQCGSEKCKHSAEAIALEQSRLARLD", "assay": "qHTS Assay for Inhibitors of Histone Lysine Methyltransferase G9a; also: nearly all actives have a fitted effect of over 75% in size", "details": "G9a H3K9 monomethylation, AlphaScreen, 2 h; series mostly up to 59 µM; activity, negative = inhibition: at the top concentration", "in_short": "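Using a bead-based AlphaScreen, monomethylated H3K9 product from 2 h room-temperature reactions (G9a 20 nM, peptide 500 nM, SAM 20 uM) was detected with 0.5 ug/mL rabbit anti-H3K9me1 antibody.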", "values": [
      {"smiles": "Cc1ccc(N2C(=O)C3CC3C2=O)cc1", "note": "(centres undefined)", "activity, negative = inhibition": "11.1% [at 102 µM] (inactive)"},
      {"smiles": "COCCN1C(=O)C(=O)/C(=C(/O)c2ccc(S(=O)(=O)N3CCCCC3)cc2)C1c1ccc(OC)c(OC)c1", "note": "(centres undefined)", "activity, negative = inhibition": "81.3% [at 102 µM] (inactive)"},
      {"smiles": "CC1(C)Cc2c(sc(NC(=O)C(=O)N3CCOCC3)c2C#N)CO1", "Potency": "35.5 µM (active)"},
      {"smiles": "O=C(Nc1cccc(NC(=O)N2CCN(c3ccccc3)CC2)c1)N1CCN(c2ccccc2)CC1", "activity, negative = inhibition": "-38.9% [at 102 µM] (inactive)"},
      {"smiles": "C=CCn1c(SCc2c(C)noc2C)nc2sc3c(c2c1=O)CCC(C)C3", "note": "(centres undefined)", "Potency": "39.8 µM (active)"},
      {"smiles": "COc1ccc(Br)cc1/C=N/n1c(C)nnc1C", "activity, negative = inhibition": "4.01% (inactive)"},
      {"smiles": "Cc1ccc2nc(-c3ccc(O)cc3)c(Nc3ccc4c(c3)OCO4)n2c1", "Potency": "3.55 µM (active)"},
      {"smiles": "CC(=O)N(C1=C(Cl)C(=O)c2ccccc2C1=O)c1ccc(C(=O)O)cc1", "Potency": "0.891 µM (active)"},
      {"smiles": "Cc1ccc(Cn2c(NC(=O)c3ccco3)nc3ccccc32)cc1", "activity, negative = inhibition": "0.509% (inactive)"},
      {"smiles": "O=S1(=O)CCN2C(=N1)SC1=C2CCN(Cc2ccccc2)C1", "Potency": "20 µM (active)"},
      {"smiles": "Cc1ccc(CNC(=O)C2(C(F)(F)F)C/C(=C\\Cc3ccccc3)CCCO2)o1", "note": "(centres undefined)", "Potency": "28.2 µM (active)"},
      {"smiles": "CN(CC(=O)NC1CCN(Cc2ccccc2)CC1)S(=O)(=O)c1ccc(Cl)s1", "activity, negative = inhibition": "-1.26% [at 2.33 µM] (inactive)"},
      {"smiles": "CCN1C(=O)[C@@H]2[C@@H](c3ccc(-c4ccc(OC)cc4)c(OC)c3)N3CCC[C@@]3(C(=O)OC)[C@@H]2C1=O", "activity, negative = inhibition": "-8.12% [at 2.33 µM] (inactive)"},
      {"smiles": "O=C(COC(=O)c1cc([N+](=O)[O-])ccc1NCc1ccccc1)NC1CCCCC1", "activity, negative = inhibition": "-5.06% [at 102 µM] (inactive)"},
      {"smiles": "Cc1ccc(Cl)cc1NC(=O)Cc1ccc(-n2c(C)nc3cccnc32)cc1", "activity, negative = inhibition": "-30.9% (inactive)"},
      {"smiles": "CC(C)c1ccc(Cn2c(COc3ccccc3)nc3ccccc32)cc1", "activity, negative = inhibition": "27.2% (inactive)"},
      {"smiles": "O=C(NCC(c1ccco1)S(=O)(=O)c1cccs1)c1ccc(F)cc1", "note": "(centres undefined)", "activity, negative = inhibition": "-7.05% (inactive)"},
      {"smiles": "CCOC(=O)c1ccccc1NC(=O)c1sc2nc(-c3ccc(F)cc3)cn2c1C", "activity, negative = inhibition": "0.0457% (inactive)"},
      {"smiles": "O=C(Cc1ccc2c(c1)CCCC2)Nc1ccccc1Cl", "Potency": "44.7 µM (active)"},
      {"smiles": "Cn1c(SCC(=O)N2CCCc3ccccc32)nc2ccccc2c1=O", "activity, negative = inhibition": "21% (inactive)"},
      {"smiles": "Cc1ccc(Cc2nc3ccccc3nc2SCC(=O)Nc2cccc(C(F)(F)F)c2)cc1", "Potency": "inactive"},
      {"smiles": "CCN(CC(=O)Nc1c(F)cccc1F)C(=O)CN1c2cccc3cccc(c23)S1(=O)=O", "activity, negative = inhibition": "5.18% [at 0.501 µM] (inactive)"},
      {"smiles": "COC(=O)[C@]1(C)CCC[C@@]2(C)C3CC[C@]4(OC(C)=O)C[C@@]3(CCC21)CC4=NO", "note": "(some centres undefined)", "activity, negative = inhibition": "3.11% [at 0.501 µM] (inactive)"},
      {"smiles": "CCOC(=O)N1CCN(C(=O)Cn2cnc3ccccc3c2=O)CC1", "activity, negative = inhibition": "1.87% [at 12.7 µM] (inactive)"},
      {"smiles": "CCOC(=O)c1c(NC(=O)c2ccc(S(=O)(=O)N(CC)CC)cc2)sc2c1CCCCC2", "activity, negative = inhibition": "8.61% (inactive)"},
      {"smiles": "CC(OC(=O)c1ccccc1NCCO)C(=O)Nc1ccnn1C(C)C", "note": "(centres undefined)", "activity, negative = inhibition": "-12.9% [at 12.7 µM] (inactive)"},
      {"smiles": "CCOc1cc(-c2cc(-c3ccc(NC(C)=O)cc3)nc(N)c2C#N)ccc1O", "activity, negative = inhibition": "11.7% (inactive)"},
      {"smiles": "COc1cccc(/C=N/NC(=O)c2[nH]nc3c2CCc2ccccc2-3)c1O", "Potency": "50.1 µM (active)"},
      {"smiles": "COc1ccc(-c2nc(S(=O)(=O)c3ccccc3)c(N3CCCCC3)o2)cc1", "activity, negative = inhibition": "-18.6% (inactive)"},
      {"smiles": "Cc1cc(-c2n[nH]c(=S)n2/N=C/c2ccco2)n[nH]1", "activity, negative = inhibition": "-104% [at 12.7 µM] (inactive)"},
      {"smiles": "CCc1cc2c(cc3c(=O)n(CC(=O)N4CCN(c5cc(Cl)ccc5C)CC4)nc(CC)n32)s1", "activity, negative = inhibition": "-1.08% (inactive)"},
      {"smiles": "O=c1c2ccccc2c(-c2ccc(F)cc2)nn1-c1ccc(C(F)(F)F)cc1", "activity, negative = inhibition": "28.6% (inactive)"},
      {"smiles": "COc1cc(OC)c(C(=O)NCc2ccc3c(c2)OCO3)cc1OC", "activity, negative = inhibition": "-3.02% (inactive)"},
      {"smiles": "Oc1c(CN2CCCC2)cc(COCc2ccccc2)c2cccnc12", "activity, negative = inhibition": "-18% [at 12.7 µM] (inactive)"},
      {"smiles": "CC1CCC(NC(=O)C2c3ccccc3C(=O)N2Cc2ccc3c(c2)OCO3)CC1", "note": "(centres undefined)", "activity, negative = inhibition": "7.92% [at 102 µM] (inactive)"},
      {"smiles": "Cc1ccc(CNC(=O)CCS(=O)(=O)c2ccc3c(c2)CC(C)N3C(=O)C2CC2)o1", "note": "(centres undefined)", "activity, negative = inhibition": "17.4% [at 0.0925 µM] (inactive)"},
      {"smiles": "C=CCn1c(SCc2csc(C)n2)nc2scc(-c3ccc(C)o3)c2c1=O", "Potency": "10 µM (active)"},
      {"smiles": "CC(=O)NN1C(=O)c2ccccc2NC1c1ccccc1", "note": "(centres undefined)", "activity, negative = inhibition": "9% [at 102 µM] (inactive)"},
      {"smiles": "Cc1ccc2nc(NC(=O)CSc3nc(=O)n(CCCN(C)C)c4c3CCC4)sc2c1", "Potency": "39.8 µM (active)"},
      {"smiles": "COc1ccccc1CNC(=O)c1ccc(CS(=O)c2ccccc2Cl)o1", "note": "(centres undefined)", "activity, negative = inhibition": "2.15% (inactive)"},
      {"smiles": "CCCCN(C)CCCNC(=O)c1cc(-c2cccs2)nc2ccccc12", "activity, negative = inhibition": "-36.5% [at 102 µM] (inactive)"},
      {"smiles": "Cc1n[nH]c(=O)c2c(NC(=O)CSc3cc(Cl)ccc3Cl)oc(C)c12", "activity, negative = inhibition": "18.3% [at 2.33 µM] (inactive)"},
      {"smiles": "CN(C(=O)CSc1nnc(-c2ccc(C(C)(C)C)cc2)n1C)C1CCS(=O)(=O)C1", "note": "(centres undefined)", "activity, negative = inhibition": "1.39% [at 12.7 µM] (inactive)"},
      {"smiles": "CCOC(=O)[C@H]1[C@H]2COc3ccc(OC)cc3[C@@H]2N2C(=O)c3ccc(F)cc3NC(=O)[C@@]12C", "activity, negative = inhibition": "22.3% [at 2.33 µM] (inactive)"},
      {"smiles": "Clc1cccc(-n2ncc3c(NCCc4ccccc4)ncnc32)c1", "activity, negative = inhibition": "27% (inactive)"},
      {"smiles": "Cn1nccc1C(=O)NC1CCCc2c1cnn2-c1ccc(F)cc1F", "note": "(centres undefined)", "Potency": "79.4 µM (active)"},
      {"smiles": "COc1cc(NC(=O)c2nn(-c3ccc(C)cc3)c(=O)c3c2c2ccccc2n3C)cc(OC)c1OC", "activity, negative = inhibition": "7.8% (inactive)"},
      {"smiles": "CCc1ccc(N(CC)C(=O)CCn2cnc3onc(-c4ccc(F)cc4)c3c2=O)cc1", "activity, negative = inhibition": "-23.9% (inactive)"},
      {"smiles": "COc1ccccc1-c1noc(-c2ccc(NCc3ccccc3)c([N+](=O)[O-])c2)n1", "activity, negative = inhibition": "9.56% (inactive)"},
      {"smiles": "Cc1ccccc1-c1n[nH]c(=S)n1C", "Potency": "10 µM (active)"},
      {"smiles": "Cc1nnc(NCCO)c2ccccc12", "activity, negative = inhibition": "-4.86% [at 102 µM] (inactive)"},
      {"smiles": "CC(=O)NC12CC3CC(C1)CC(C(=O)N1CCN(S(=O)(=O)c4cccs4)CC1)(C3)C2", "activity, negative = inhibition": "5.2% [at 12.7 µM] (inactive)"},
      {"smiles": "COc1cc(OC)c(NC(=O)c2nc(-c3ccncc3)no2)cc1Cl", "activity, negative = inhibition": "6.69% (inactive)"},
      {"smiles": "COc1ccc(NC(=O)NCc2ccc3c(c2)OCO3)c(OC)c1", "activity, negative = inhibition": "123% [at 102 µM] (inactive)"},
      {"smiles": "Cc1ccccc1CNC(=O)c1cccc(NC(=O)c2nsc3ccccc23)c1", "activity, negative = inhibition": "-1.82% (inactive)"},
      {"smiles": "COc1ccc(OC)c(S(=O)(=O)Nc2c(C)nn(C)c2C)c1", "activity, negative = inhibition": "3.63% [at 12.7 µM] (inactive)"},
      {"smiles": "COc1ccc(C(=O)NCC2CCCN2S(=O)(=O)c2cccs2)cc1OC", "note": "(centres undefined)", "activity, negative = inhibition": "4.75% [at 102 µM] (inactive)"},
      {"smiles": "CN(CC(=O)NC(=O)Nc1ccccc1F)Cc1ccccc1", "activity, negative = inhibition": "2.2% [at 0.501 µM] (inactive)"},
      {"smiles": "CCC1=Nc2cc(C(=O)NCCN3CCCC3)ccc2Sc2ccc(C)cc21", "activity, negative = inhibition": "6.23% (inactive)"},
      {"smiles": "C/C=C/C=N/NC(=O)c1ccncc1", "activity, negative = inhibition": "3.78% [at 12.7 µM] (inactive)"},
      {"smiles": "O=C(/C=C/c1ccccc1[N+](=O)[O-])OCC(=O)N1CCCC1", "activity, negative = inhibition": "11.7% [at 12.7 µM] (inactive)"},
      {"smiles": "Cc1cnc(CN(C)C(=O)CC2C(=O)NCCN2Cc2cccc(F)c2F)[nH]1", "note": "(centres undefined)", "activity, negative = inhibition": "-5.82% [at 102 µM] (inactive)"},
      {"smiles": "CCSc1nc2sc3c(c2c(=O)[nH]1)CC(C)(C)OC3", "activity, negative = inhibition": "7.55% [at 102 µM] (inactive)"},
      {"smiles": "COc1ccc(C(=O)Nc2ccc(CN3CCOCC3)cc2)cc1", "activity, negative = inhibition": "39.7% [at 12.7 µM] (inactive)"}
    ]}
  ]
}
